From ChEMBL document CHEMBL4808148, “HDAC6 screening dataset using tau-based substrate in an enzymatic assay yields selective inhibitors and activators” (2021) come the findings set out here.

In all, about 5,600 compounds went through this assay and about 390 (7%) showed an effect of 50% or more. Only a selection was taken, and strong results are over-represented in it overall.

In the experiment the target is T1, Protein deacetylase HDAC6 (Homo sapiens) (UniProt Q9UBN7).
T1 sequence (whole entry): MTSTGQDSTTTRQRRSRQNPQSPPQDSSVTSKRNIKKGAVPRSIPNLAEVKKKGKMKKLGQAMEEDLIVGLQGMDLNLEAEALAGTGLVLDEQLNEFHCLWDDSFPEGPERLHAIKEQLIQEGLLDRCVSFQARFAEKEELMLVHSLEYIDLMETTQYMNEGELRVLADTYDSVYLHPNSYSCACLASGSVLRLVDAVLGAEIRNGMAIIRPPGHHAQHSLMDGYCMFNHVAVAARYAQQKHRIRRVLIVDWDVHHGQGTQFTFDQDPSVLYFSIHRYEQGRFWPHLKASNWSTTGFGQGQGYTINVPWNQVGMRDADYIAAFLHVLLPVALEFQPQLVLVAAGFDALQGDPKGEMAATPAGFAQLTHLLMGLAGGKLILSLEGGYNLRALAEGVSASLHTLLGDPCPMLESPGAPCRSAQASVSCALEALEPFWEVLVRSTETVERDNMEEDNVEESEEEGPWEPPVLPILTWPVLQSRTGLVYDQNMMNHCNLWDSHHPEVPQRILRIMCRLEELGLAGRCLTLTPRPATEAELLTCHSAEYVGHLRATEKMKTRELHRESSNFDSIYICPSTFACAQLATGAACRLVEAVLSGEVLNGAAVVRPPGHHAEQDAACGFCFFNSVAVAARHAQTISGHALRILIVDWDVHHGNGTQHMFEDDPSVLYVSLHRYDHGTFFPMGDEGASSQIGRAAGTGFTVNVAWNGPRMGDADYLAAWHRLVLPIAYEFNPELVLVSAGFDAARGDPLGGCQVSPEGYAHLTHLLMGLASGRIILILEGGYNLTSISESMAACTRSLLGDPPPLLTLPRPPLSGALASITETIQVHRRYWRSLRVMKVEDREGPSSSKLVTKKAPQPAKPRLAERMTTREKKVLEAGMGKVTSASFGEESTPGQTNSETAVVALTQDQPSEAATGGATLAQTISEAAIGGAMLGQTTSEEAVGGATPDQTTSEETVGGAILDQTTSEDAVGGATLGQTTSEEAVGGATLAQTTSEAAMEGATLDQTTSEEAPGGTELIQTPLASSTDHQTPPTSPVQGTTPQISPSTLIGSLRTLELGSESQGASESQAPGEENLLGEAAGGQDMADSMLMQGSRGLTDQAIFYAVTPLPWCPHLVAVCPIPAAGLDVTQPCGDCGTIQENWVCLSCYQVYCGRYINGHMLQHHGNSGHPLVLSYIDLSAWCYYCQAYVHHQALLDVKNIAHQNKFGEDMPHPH
To be noted: at 10 µM.
Consider `O=C(NC1CCN(Cc2ccccc2)CC1)c1ccc(I)cc1`, for which the inhibition (commonly the drop in the measured response relative to a control, in per cent) turned out to be 21.3%.

On to `Cc1nc2c(OCc3ccccc3)cccn2c1CC#N`, for which the inhibition turned out to be 76.9%.

Regarding `CCc1cc2c(cc1CC)CC(NC[C@H](O)c1ccc(O)c3[nH]c(=O)ccc13)C2`, the inhibition turned out to be 15.6%.

As for `O=C(Nc1ccc(OC(F)(F)F)cc1)c1sccc1NCc1ccnc2ccccc12`, the inhibition was found to be 18.5%.

With `C[C@@H]1CCO[C@H]2Cn3cc(C(=O)NCc4ccc(F)cc4F)c(=O)c(O)c3C(=O)N12`, the inhibition was found to be -3.66%.

On to `O=C(Cn1ccnc1[N+](=O)[O-])NCc1ccccc1`, for which the inhibition amounted to 32.3%.

In the case of `Cc1nc(-c2ccc(OCC(C)C)c(C#N)c2)sc1C(=O)O`, the inhibition was 94.2%.

In the case of `Cn1cnc(-c2cc3nccc(Oc4ccc(NC(=S)NC(=O)Cc5ccccc5)cc4F)c3s2)c1`, the inhibition is 28%.

In the case of `O=C(N/N=C/c1ccc(O)c(O)c1)c1cc2ccccc2cc1O`, the inhibition is 59.7%.

For the compound `Cc1coc2c1C(=O)C(=O)c1c-2ccc2c1CCCC2(C)C`, the inhibition was 42%.

For the compound `CCCCNc1ncc2c(-c3ccc(CN4CCN(C)CC4)cc3)cn([C@H]3CC[C@H](O)CC3)c2n1`, the inhibition stood at 62.3%.

For `CCOC(=O)c1c(O)nc2cccc3c2c1-c1ccccc1C3=O`, the inhibition amounted to 41.8%.

Consider `Cc1c(C)c2c(c(C)c1O)C[C@@](C)(CCC[C@H](C)CCC[C@H](C)CCCC(C)C)OC2`, for which the inhibition amounted to 18.1%.

Take `Cc1cc(-c2nc(C(=O)Nc3cn(C4CCOCC4)nc3C(N)=O)co2)ccn1`: the inhibition was 22.8%.

Regarding `NS(=O)(=O)c1cc2c(cc1Cl)NC(CC1CCCC1)NS2(=O)=O` (configuration not stated), the inhibition came to 9.09%.

For `Cc1sc2c(c1C)C(c1ccc(Cl)cc1)=N[C@@H](CC(=O)Nc1ccc(OCCOCCOCCOCCNc3cccc4c3C(=O)N(C3CCC(=O)NC3=O)C4=O)cc1)c1nnc(C)n1-2` (some centres not stated), the inhibition is 9.19%.

With `CNC(=N)NC(=O)Nc1c(C)cccc1C`, the inhibition was 27.8%.

Take `CC(C)(C)c1ccc(-c2nc3c(N4CCN(Cc5ccc6nccnc6c5)CC4)cccc3[nH]2)cc1`: the inhibition is 110%.

As to `COc1ccc(-c2sc(NC(=O)C(C)(C)C)nc2C)cc1S(=O)(=O)Nc1ccc(O)cc1`, the inhibition amounted to -1.39%.

In the case of `CN([C@@H](Cc1ccc(OS(=O)(=O)c2cccc3cnccc23)cc1)C(=O)N1CCN(c2ccccc2)CC1)S(=O)(=O)c1cccc2cnccc12`, the inhibition is -4.11%.

For the compound `CC(C)N1CCN(c2ccc(C(=O)c3c(-c4ccc(O)cc4)sc4cc(O)ccc34)cc2)CC1`, the inhibition amounted to 15%.

Take `C=C[C@@H]1C[C@]1(NC(=O)[C@@H]1C[C@@H]2CN1C(=O)[C@H](C(C)(C)C)NC(=O)O[C@@H]1C[C@H]1CCCCCc1nc3ccc(OC)cc3nc1O2)C(=O)NS(=O)(=O)C1CC1`: the inhibition came to 0.36%.

`CN(C)Cc1c(C(=O)NCCOc2ccc(C(=O)NO)cc2)oc2ccccc12`: the inhibition was 102%.

Turning to `O=C(NCc1ccccn1)Nc1nnc(-c2ccco2)o1`, the inhibition was 1.12%.

`CC(=O)/N=c1/sc(S(N)(=O)=O)nn1C`: the inhibition is -2.26%.

For the compound `CCCCCCCCOc1ccccc1C(=O)Nc1ccc(C(=O)OCC[N+](C)(CC)CC)cc1`, the inhibition is -3.51%.

Turning to `COc1ccc(/C=C\CCCCOc2ccc(C(=O)c3cccc(C(=O)O)c3)cc2CCC(=O)O)cc1`, the inhibition stood at -0.99%.

Take `O=c1n(CC2CO2)c(=O)n(CC2CO2)c(=O)n1CC1CO1` (configuration not stated): the inhibition is 21.5%.

As for `COc1ccc(-c2cc(=O)c3c(O)cc(O)cc3o2)cc1O`, the inhibition is 92.8%.

As for `CN1C(=O)/C(=C2/C(=O)Nc3ccccc32)c2ccccc21`, the inhibition came to 32.9%.

As to `CC1(C)Oc2ccc(C#N)cc2[C@@H](N2CCCC2=O)[C@@H]1O`, the inhibition was -9.16%.

`Cc1cc(C)cc(NC(=O)Nc2ccc(OS(N)(=O)=O)cc2)c1`: the inhibition is 44.5%.

In the case of `CC(=O)[C@H]1CC[C@H]2[C@@H]3C[C@H](C)C4=CC(=O)CC[C@]4(C)[C@H]3[C@@H](O)C[C@]12C`, the inhibition was 19.3%.

As for `CCc1[nH]c(=O)[nH]c1C(=O)c1ccncc1`, the inhibition was determined as -6.73%.

As to `CC[N+](CC)(CC)CCOc1ccc(/C=C/c2ccccc2)cc1`, the inhibition stood at -4.16%.

Regarding `NC(=O)OC[C@@H]1[C@H](NC(=O)/C(=N\OCC(=O)O)c2csc(N)n2)C(=O)N1S(=O)(=O)O`, the inhibition stood at 1.5%.

Regarding `N#Cc1ccncn1`, the inhibition was 5.74%.

In the case of `CC[C@@]1(O)C(=O)OCc2c1cc1n(c2=O)Cc2c-1nc1cc(F)c(C)c3c1c2[C@@H](N)CC3`, the inhibition stood at 45.5%.

Turning to `O=c1c(-c2ccccc2)c1-c1ccccc1`, the inhibition came out at 68.4%.

Turning to `O=c1[nH]c2ccccc2n1CCCN1CCN(C(c2ccccc2)c2ccccc2)CC1`, the inhibition was -9.27%.

On to `O=C(O)c1cc(O)c2c(c1)C(=O)c1cccc(O)c1C2=O`, for which the inhibition is 24.6%.

In the case of `CC(N)CCCC(C)(C)O` (configuration not stated), the inhibition worked out at 6.48%.

Take `C[C@@H]1OC(O)[C@H](O)[C@H](O)[C@H]1O` (some centres not stated): the inhibition stood at 8.33%.

As to `O=C(Nc1ccc(C(=O)O)c(O)c1)c1ccccc1`, the inhibition turned out to be 68.6%.

For the compound `COc1ccc(-c2oc3cc(OC)ccc3c2C(=O)c2ccc(C#N)cc2)cc1`, the inhibition is 1.66%.

With `CC(C)Oc1ccc2c(=O)c(-c3ccccc3)coc2c1`, the inhibition stood at 95.2%.

In the case of `NCCC(Oc1ccc(C(F)(F)F)cc1)c1ccccc1` (configuration not stated), the inhibition was 1.38%.
